# “And” between values parts separate entries of the source, which are not always exact repeats. Equal values may be shown once. Among all 16,000 compounds or so, about 5,700 (36%) were called active. Roughly 24% stayed inconclusive and do not appear here. The list shows a part of the results. Unmarked numbers belong to inactive results. Calls come from the whole dose curve; as a rule, active = well fitted curve in the direction sought with a large enough effect; inconclusive = small, poorly fitted or top-dose-only effect, or effect the other way; inactive = no such curve, though single readings can be large or run the other way.
# Target: Cytochrome P450 1A2 (Homo sapiens) (UniProt P05177)
# Assay: Cytochrome panel assay with activity outcomes
# Details: recombinant CYP, pro-luciferin dealkylation, luminescence, p450-cyp1a2; series mostly up to 57.1 µM; activity, negative = inhibition: at the top concentration
# % is set by controls: 0 for no effect and ±100 for the full control effect.
# Cytochrome P450 1A2 (Homo sapiens), sequence (P05177 whole entry, looked up): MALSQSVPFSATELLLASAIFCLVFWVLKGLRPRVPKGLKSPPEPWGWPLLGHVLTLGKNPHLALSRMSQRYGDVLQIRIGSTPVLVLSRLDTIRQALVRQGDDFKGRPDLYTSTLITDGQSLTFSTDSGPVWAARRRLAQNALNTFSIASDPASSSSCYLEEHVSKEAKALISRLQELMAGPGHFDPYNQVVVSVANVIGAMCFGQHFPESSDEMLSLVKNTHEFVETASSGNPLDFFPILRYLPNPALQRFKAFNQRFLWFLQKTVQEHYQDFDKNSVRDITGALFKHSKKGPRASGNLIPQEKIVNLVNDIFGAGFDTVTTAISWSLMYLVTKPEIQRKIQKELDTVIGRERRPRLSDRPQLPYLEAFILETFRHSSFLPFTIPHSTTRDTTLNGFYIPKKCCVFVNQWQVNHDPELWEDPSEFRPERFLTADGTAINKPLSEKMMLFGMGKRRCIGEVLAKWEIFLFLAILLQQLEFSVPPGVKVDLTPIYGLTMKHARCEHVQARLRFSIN
Compound,AC50,"activity, negative = inhibition"
O=C1CN2CCN(CC2)CC(=O)Nc2ccc(cc2)S(=O)(=O)c2ccc(cc2)NC(=O)CN2CCN(CC2)CC(=O)Nc2ccc(cc2)S(=O)(=O)c2ccc(cc2)N1,,-13.1% [at 11.4 µM]
Cc1ccc(SCCNC(=O)c2ccccc2)cc1,10 µM (active),
CCOc1ccc(-c2nn(-c3ccccc3)cc2/C=C(\C#N)S(=O)(=O)c2ccccc2)cc1C,1 µM (active),
COc1ccc(-n2nc3cc(C)c(NC(=S)NC(=O)c4ccccc4C)cc3n2)cc1,,-17.3%
CC(=O)c1cc(NC(=O)c2ccccc2)c(=O)oc1/C=C/N(C)C,12.6 µM (active),
Cc1ccc(-c2cccc(OC(=O)c3ccccc3F)c2)cc1,1.26 µM (active),
Cc1ccc([N+](=O)[O-])cc1N=C(c1cccc([N+](=O)[O-])c1)N1CCOCC1,,1.83%
COc1ccc(CN(C(=O)Cc2cccs2)C(C(=O)NC2CCCC2)c2ccncc2)cc1 (stereo not drawn),,-15.6%
COC(=O)C/C=C\[C@@H](C)[C@@H](/C=N\O[C@@H](C)c1cn([C@H](CO)Cc2ccccc2)nn1)OC,,-11.5% [at 11.4 µM] and 12.6% [at 11.4 µM]
CN1C2C=C(N(CCc3c[nH]c4ccccc34)C(=O)c3ccc(Cl)cc3)CC1CC2 (stereo not drawn),,14.6%
COc1cc(C(=O)NCC(c2cccnc2)N2CCN(C)CC2)cc(OC)c1OC (stereo not drawn),20 µM (active),
C=CCn1c(C)cc(C(=O)CN2C(=O)c3ccccc3C2=O)c1C,,0.647%
CCOC(=O)c1cc(-c2ccccc2)sc1NC(=O)c1ccc(OC)cc1,8.91 µM (active),
O=[N+]([O-])c1ccc(Cl)c(/C=N/N2CCN(Cc3ccccc3)CC2)c1,2.51 µM (active),
CCOc1ccc2nc(C)cc(Nc3ccc4c(c3)OCCO4)c2c1,4.47 µM (active),
CCCC[C@@H]1C[C@H]1C(NC(=O)c1ccccc1)c1ccc(Cl)cc1 (stereo partly drawn),1 µM (active),
CC1=C(C(N)=O)C(c2ccccc2)n2nc(-c3ccncc3)nc2N1 (stereo not drawn),14.1 µM (active),
Cc1sc2nc(SCC(=O)C(C)(C)C)n(Cc3ccco3)c(=O)c2c1C,0.891 µM (active),
CCOC(=O)n1c(=O)n(Cc2ccccc2Cl)c2ccccc21,4.47 µM (active),
CCC(C)N1C(=O)C2C(C(=O)Nc3cccc(OC)c3)C3C=CC2(O3)C1C(=O)NC1CCCCC1C (stereo not drawn),,-4.89%
CCc1c(O)c2c(c(O)c1C(C)=O)C(=O)c1c(cc(O)c(C(=O)O)c1C(=O)O)C2=O,,-33.1% [at 11.4 µM]
Cc1ccc([N+](=O)[O-])cc1NC(=S)NC(=O)CC(C)(C)C,2 µM (active),
OC[C@@H](O)CN1CCN(c2ccccc2)CC1,,-1.54% [at 25.6 µM]
Cc1ccccc1CN1C2=NCCN2C(=O)C2=C1CCN(Cc1ccccc1)C2,,-2.99% [at 11.4 µM]
CO[C@@H]1/C=C\CC(=O)N[C@@H](C)C(=O)OC[C@H](NS(=O)(=O)c2ccc(C)cc2)[C@H](C)/C=C\CC(=O)OC[C@H]1C,,8.52% [at 11.4 µM]

Compound,AC50,"activity, negative = inhibition"
CN(C)c1ncc2nc(-c3ccccc3)c(=O)n(C)c2n1,1 µM (active),
CCc1ccccc1NC(=O)c1ccc(-n2c(C)ccc2C)cc1,14.1 µM (active),
O=C(c1ccco1)N1CCN(C(=O)C2(S(=O)(=O)c3ccc(Cl)cc3)CC2)CC1,,-22%
O=C(O)CNc1ccc(C(=O)O)cc1,,-15.1% [at 11.4 µM]
COc1ccc(C)cc1NC(=O)CCC(=O)Nc1nnc(C(F)(F)F)s1,,-6.76%
CCCc1nnc(NC(=O)CCC(=O)N2CCN(c3ccccn3)CC2)s1,,-4.79%
C[C@@H]1CCCN(C[C@@H](O)CN2CCCc3ccccc32)C1,,-10.7% [at 11.4 µM]
COc1ncc2ncc(=O)n(C[C@H]3CCCO3)c2n1,15.8 µM (active),
CN(C)c1ncnc2ccc(-c3ccoc3)cc12,0.794 µM (active),
CCC1CC(CSc2ncn[nH]2)OC1=O (stereo not drawn),,0.612%
CCOC(OCC)P(=O)(O)CCCNCc1ccc(Cl)c(Cl)c1,,-38%
Cc1cc2nnc(SCC(=O)N3CCN(c4ccccc4)CC3)n2c(N)n1,,-10.5%
COc1ccccc1Cn1c(=S)[nH]c2cc(C(=O)N3CCN(C)CC3)ccc2c1=O,,-25.6%
O=C(c1cc(C(F)(F)F)cc(C(F)(F)F)c1)N1CCC2(CC1)CN(c1ccccc1)C2,,-15.7%
O=C1CCC=C1[C@@H](O)CCc1ccccc1,,-4.4% [at 11.4 µM]
Nc1nc(Cl)nc2c1ncn2[C@@H]1O[C@@H](CO)[C@@H](O)[C@H]1O,,-12.9%
Cc1cccc(N(CC(=O)NC2CCCC2)C(=O)c2cc3cc4cccc(C)c4nc3s2)c1C,,-18.2%
OC[C@H]1NC[C@H](O)[C@@H](O)[C@H]1O,,-2.04%
COc1cccc2[nH]c3c(N4CC(C)CC(C)C4)ncnc3c12 (stereo not drawn),2 µM (active),
CC(Oc1ccc(Cl)cc1)c1ccnn1S(=O)(=O)c1ccccc1 (stereo not drawn),15.8 µM (active),
OC[C@@H]1NC[C@@H](O)[C@@H](O)[C@H]1O,,-2.8%
CC(C)(C)C(=O)OCOC(=O)[C@@H]1N2C(=O)[C@@H](NC(=O)[C@H](N)c3ccccc3)[C@H]2SC1(C)C,,-6.18% [at 25.6 µM]
CCCCOC(=O)C1=C(C)Nc2ncnn2C1c1cc(OC)ccc1OC (stereo not drawn),,-24.5%
N=C(N)CCNC(=O)[C@@H]1CCC(N)=N1,,-3.4% [at 2.29 µM]
CCc1ccc(NC(=O)CS(=O)CC(=O)NCCCc2ccccc2)cc1 (stereo not drawn),,-19.7%

Compound,AC50,"activity, negative = inhibition"
O=C(CNCCO)N1CCc2ccccc21,,-26.8%
CCOC(=O)c1nnn(-c2nonc2N)c1-c1ccc(C)cc1,0.891 µM (active),
C[C@@H]1OC2C3=C(C(=O)[C@H]4O[C@@H]4[C@H]3O)[C@@H]1[C@H]1[C@H](C)OC=C3[C@H](O)[C@H]4O[C@H]4/C(=N\OCc4ccccc4)[C@@]321,,-13.5% [at 11.4 µM]
C=CCNC(=O)c1cccn1-c1ccsc1C(=O)OC,,-26.4%
c1ccc(CNc2ncncc2-c2ccoc2)cc1,5.01 µM (active),
Cc1nn(C(C)C(=O)N2CCc3ccccc32)c(C)c1[N+](=O)[O-] (stereo not drawn),,-9.2%
CS(=O)(=O)N1CCC2(CCN(C(c3ccccc3)c3ccccc3)CC2)CC1,inactive,
N=C(N)SCCc1ccc(OCc2ccc([N+](=O)[O-])cc2)cc1,31.6 µM (active),
Cc1ccc2nc(NC(=O)CSCC(=O)OCC(=O)c3ccc(Br)cc3)sc2c1,8.91 µM (active),
COc1ccc(-n2c(=O)cnc3cnc(Oc4ccccc4)nc32)cc1,15.8 µM (active),
COc1ccc2nc3c(c([Si](C)(C)C(C)(C)C)c2c1)Cn1c-3cccc1=O,0.794 µM (active),
CC1CCCC(n2c(=S)[nH]c3ccccc3c2=O)C1C (stereo not drawn),7.08 µM (active),
O=C(NCC1CCCO1)C(c1cccnc1)N(C(=O)Cc1cccs1)c1ccccc1 (stereo not drawn),12.6 µM (active),
O=C(CCNc1cccc(Cl)c1)c1cccs1,10 µM (active),
COC(=O)CSC1=C(C#N)C(c2cccc(F)c2)CC(=O)N1 (stereo not drawn),,-15.9%
CCCCc1c(O)nc(SCCN(C)C)n(-c2ccccc2)c1=O,,7.61%
C/C(=N/Nc1ccc2ccccc2n1)c1ccccc1O,1.58 µM (active),
O=C(CCN1C(=O)c2cccc3cccc(c23)C1=O)N1CCN(Cc2ccc3c(c2)OCO3)CC1,,-23.1%
COC(=O)[C@@]1(Cc2ccccc2)[C@H]2c3cc(C(=O)N4CCCC4)n(Cc4cc(F)cc5c4OCOC5)c3C[C@H]2CN1C(=O)c1ccccc1,,-17.1%
COCC(=O)N1CCC2(CC1)CCN(c1cccc(-c3ccccc3)c1)CC2,5.01 µM (active),
COC(=O)[C@@H]1[C@@H](O)[C@]2(O)c3ccccc3O[C@]2(c2ccccc2)[C@H]1c1ccccc1,,-6.42% [at 11.4 µM]
Nc1ccc(N=Nc2ccc(-c3ccc(O)cc3)cc2)c2ccc(S(=O)(=O)O)cc12,,-17.8% [at 2.29 µM]
COc1ccc(/C=C/c2ccncc2)cc1,1.26 µM (active),
Cc1ccc(CC(=O)N2CC(C)OC(C)C2)cc1 (stereo not drawn),,9.16%
CC(=O)/C(=N\N=C(N)N)c1ccccc1,,-17.2% [at 2.29 µM]

Compound,AC50,"activity, negative = inhibition"
Cc1cccc(NC(=O)CCCN2C(=O)c3cccc4cccc(c34)C2=O)c1,6.31 µM (active),
O=C(O)CN1CCN(Cc2ccc(F)cc2Cl)C1=O,5.62 µM (active),
c1ccc(-c2nnc(SCCC3OCCCO3)o2)cc1,1.78 µM (active),
CCCNC(=O)OC[C@@H]1O[C@H](CCON=C(C)C)C=C[C@@H]1Oc1ccc(OC)cc1,,-2.59% [at 11.4 µM]
Nc1nc(N)c2[nH]c(CNc3ccc(C(=O)O)cc3)nc2n1,,-9.57% [at 11.4 µM]
O=C(Cc1ccc(Cl)cc1)Nc1cccc(-c2nnc(-c3ccco3)o2)c1,,-2.23%
C=CCNC(=O)C1CCN(S(=O)(=O)CC)CC1,,-0.27%
O=C(O)CC12C[C@H]3C[C@@H](CC(O)(C3)C1)C2,,-11.2% [at 11.4 µM]
CC(C)=NO[C@@H](C)CN1CCCCc2nc(C)c(C)cc21,,-10.5% [at 11.4 µM]
Cc1ccccc1-c1ccc2ncnc(-n3ccnc3)c2c1,0.794 µM (active),
Cc1cc(C)n(Cc2ccc(NC(=O)c3ccc(COc4ccccc4Br)cc3)cc2)n1,,17.9%
COC(=O)C/C=C\[C@H](C)[C@H](CO)NS(=O)(=O)c1ccc(C)cc1,,-2.78% [at 11.4 µM]
Cc1ccc(/C=C/C(=O)NC(=S)Nc2ccccc2C(=O)NC2CCCCC2)cc1,,-16.9%
CC1CCN(C(=O)C2CCN(S(=O)(=O)c3cccc4nonc34)CC2)CC1,,-0.137%
O=C(O)CN=C1NC2(CCCC2)Cc2ccccc21,,3.63%
COc1cccc(Cn2c(=O)c(-c3cccc(C#N)c3)nc3cnc(Nc4ccccc4)nc32)c1,,0.136%
CN(C)c1ncc2nc(CCc3ccccc3)c(=O)n(CCc3ccccc3)c2n1,6.31 µM (active),
CC(=O)c1c(C(C)=O)c(C)n(NC(=O)c2ccncc2)c1C,,8.59%
O=C(N/N=C1\CCCc2ccccc21)c1ccc([N+](=O)[O-])cc1Cl,15.8 µM (active),
CCC(=S)/C=C1\Sc2ccc3ccccc3c2N1CCCS(=O)(=O)O,,-13.1%
NNCCc1ccccc1,3.16 µM (active) and 1 µM (active),
CN(CCc1ccc(Cl)c(Cl)c1)CCN1CCCCCC1,31.6 µM (active),
O=C(OC(C(=O)O)C(OC(=O)c1ccccc1)C(=O)NCc1ccccc1)c1ccccc1 (stereo not drawn),,5%

# Reference: PubChem BioAssay AID1851 (National Center for Advancing Translational Sciences (NCATS), 2009)
